Screening results as filed in PubChem.
An excerpt weighted towards active compounds, which were near 21% of everything screened.
MRP1 act: MRP-1 activation. viability increase, % at 10 µM. H69AR cells + doxorubicin, viability rescue, CellTiter-Glo. 140,000 tested, 0.61% active;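 active = viability gain under doxorubicin at or above a set limit, the compound median plus 3 SD, cut at about 4.7% in these data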;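 note: MRP-1 overexpressing cells given doxorubicin 25 µM after compound pretreatment; 18-22 h compound pretreatment then 72 h with doxorubicin before readout; 0% = doxorubicin-only wells and 100% = vehicle-treated cells without doxorubicin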
CYP2C19 activ: activators of human cytochrome P450 2C19 | P33261 | recombinant CYP2C19, luciferin-H EGE luminescence; active compounds read high; 0 = fully inhibited enzyme, 1 = untreated enzyme | activation factor at 5 µM | 96,000 tested, under 10 active | AID 1025;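 active = activation factor of at least 2 at 5 µM in the primary screen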;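 note: 0 = wells with 2.5 mM tranylcypromine and 1 = vehicle-only wells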
CYP2C9 act: activators of human CYP2C9. P11712. recombinant CYP2C9, luciferin-H conversion, luminescence; active compounds read high; factor 1 = untreated enzyme, 0 = blocked. activation factor at 5 µM. 96,000 tested, 1.4% active;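 active = activation factor of 2 or more for CYP2C9 at a 5 µM dose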;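 note: 0 = sulfaphenazole-blocked wells and 1 = vehicle-only wells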
Target sequence (P11712 whole entry, looked up): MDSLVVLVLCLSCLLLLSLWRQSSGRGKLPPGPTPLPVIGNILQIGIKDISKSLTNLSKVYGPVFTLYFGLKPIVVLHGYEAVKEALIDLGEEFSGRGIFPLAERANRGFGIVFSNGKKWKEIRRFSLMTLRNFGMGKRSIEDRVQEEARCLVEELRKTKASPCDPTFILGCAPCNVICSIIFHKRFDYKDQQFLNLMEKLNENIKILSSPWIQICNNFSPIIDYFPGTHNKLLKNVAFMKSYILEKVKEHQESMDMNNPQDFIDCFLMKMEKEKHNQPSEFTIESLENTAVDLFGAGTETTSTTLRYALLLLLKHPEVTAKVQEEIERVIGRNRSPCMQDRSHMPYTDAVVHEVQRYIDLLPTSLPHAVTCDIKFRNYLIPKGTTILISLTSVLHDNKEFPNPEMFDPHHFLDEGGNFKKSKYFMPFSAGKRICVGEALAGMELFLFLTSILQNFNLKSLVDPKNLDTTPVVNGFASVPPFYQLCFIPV
CYP2C9 inh: human CYP2C9 inhibition | inhibition, % at 5 µM | CYP2C9 Supersomes, luciferin-H conversion, luminescence | 96,000 tested, 20% active;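 active = blocking of liver enzyme CYP2C9 beyond about 50% at 5 µM, limit read from the data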
MRP reversal: reverses drug resistance mediated by MRP. H69AR cells + 2 uM doxorubicin, CellTiter-Glo, 72 h. differential viability (reversal), % at 10 µM. 85,000 tested, 0.04% active;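 active = viability drop by adding the cancer drug above about 55%, with treated viability meeting a 40% cutoff, limit read from the data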;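 note: viability without doxorubicin minus viability with 2 µM doxorubicin for each compound; larger differential means the compound sensitizes cells more to doxorubicin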
CYP2C19 inh: inhibitors of human CYP2C19; P33261; CYP2C19 Supersomes, luciferin-H EGE luminescence, 30 min; inhibition, % at 5 µM; 96,000 tested, 21% active;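 active = CYP2C19 inhibition above a set limit at 5 µM in the primary screen, cut at about 50% in these data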;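 note: plate controls were negative control wells for no effect and 2.5 mM tranylcypromine positive control for full effect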
Active calls of the source: *; . = not tested or not shown.

SMILES	MRP1 act	CYP2C19 activ	CYP2C9 act	CYP2C9 inh	MRP reversal	CYP2C19 inh
CCCCCNC(=O)c1ccc2c(=O)[nH]c3c(C(=O)NCC4CCCO4)sc(=S)n3c2c1 (stereo unspecified)	-1	0.7	0.1	95*	-7	35
Cc1c(Cl)c(C(=O)NNC(=S)Nc2ccccc2)nn1C	1	0.2	0.8	21	.	78*
CC(=O)N1CCN2C(=O)C1CCCC(=O)c1cc(C)ccc12 (stereo unspecified)	0	.	.	.	-2	.
Cc1occc1-c1nnc(SCC(=O)c2ccc(Cl)cc2)n1C	0	0.1	0.5	48	9	85*
O=C(NCC(=O)N1CCN(c2ncccn2)CC1)c1cccs1	-2	0.4	0.5	48	-3	59*
Cc1ccc(S(=O)(=O)NC(C)(C)CSc2ccccn2)cc1	0	.	.	.	.	.
CC1=C(C(=O)OC(C)C)C(c2cccc(F)c2)N2C(=O)C(C)SC2=N1 (stereo unspecified)	5.3*	0.2	0.3	70*	-1	81*
CC(C)OC(=O)CSc1nnc(-c2cnccn2)n1Cc1ccco1	-3	1.1	0.7	25	9	-12
CCOC(=O)c1nnn(-c2nonc2N)c1CN(CC)CC	-3	0.6	1	2	16	36
O=C(OCc1nnc(-c2ccccc2)o1)c1cc(S(=O)(=O)N2CCOCC2)c(Cl)cc1Cl	0	0.8	0.7	34	2	17
O=C(OCC(=O)N1CCN(C(=O)c2ccco2)CC1)c1cc(-c2ccc(F)cc2)nc2ccccc12	-2	0.9	0.6	40	1	12
CCn1c(C(C)NC(=O)c2cccs2)nc2ccccc21 (stereo unspecified)	-2	0.7	0.5	52*	1	33
C=CC(C)(C)c1cc2cc3ccoc3cc2oc1=O	-1	.	.	.	.	.
O=C(Nc1ccc2c(c1)OCCO2)C1CCCN1S(=O)(=O)c1ccc(Cl)cc1 (stereo unspecified)	0	0.1	0	96*	-2	88*
O=C(CCCN1C(=O)c2ccccc2C1=O)Nc1ccc(Br)cn1	0	1	0.9	10	8	-4
O=C(Oc1ccc(N2C(=O)CCC2=O)cc1)c1ccccc1	3	.	.	.	17	.
COc1ccc(C(C)NC(=O)C2CCCO2)cc1OC (stereo unspecified)	0	0.9	1	-3	-2	5
O=C(c1ccco1)N1CCN(c2nnc(-c3ccccc3)c3ccccc23)CC1	-1	0.4	1	4	-9	58*
Cc1cc(NCCCn2ccnc2)n2nc(C)c(-c3ccccc3)c2n1	-4	0.1	0.1	88*	-24	90*
Cc1ccccc1-n1c(=O)cc(N2CCN(Cc3ccccc3)CC2)[nH]c1=O	-2	1.1	1.2	-19	12	-14
O=C(CCc1ccccc1O)N/N=C/c1ccc(Sc2cccc3cccnc23)o1	-3	0.5	0	99*	1	49
Cc1c(C)c2cc(Cl)c(OCc3nn[nH]n3)cc2oc1=O	1	0.1	0.1	94*	4	92*
CCCCOC(=O)c1ccc(NC(=O)C(=O)NCc2ccncc2)cc1	-2	.	.	.	.	.
O=S(=O)(c1ccc2c(c1)OCCO2)N1CCC(n2nnc3cc(C(F)(F)F)ccc32)CC1	-1	0.1	1.5	-52	-1	94*
COc1ccc(CNC(=O)CCCn2c(SCC#N)nc3cc4c(cc3c2=O)OCO4)cc1	-3	0.5	0.2	80*	.	54*
SMILES	MRP1 act	CYP2C19 activ	CYP2C9 act	CYP2C9 inh	MRP reversal	CYP2C19 inh
COc1ccc(Cl)cc1C(=O)CSc1nc(N)cc(N)n1	1	0.8	4.1*	-308	7	20
Cc1ccc(NCc2nc3ccccc3n2CCOc2ccccc2)cc1	-2	.	.	.	.	.
Cc1nc(-c2cccc(NS(=O)(=O)c3ccccc3)c2)cs1	-2	0	0.2	77*	15	97*
N#CCSc1ncnc2c1cnn2CCO	-3	1.1	1.1	-9	.	-9
COc1cc(C)nc2nc(SCc3ccccc3)nn12	0	0.8	1.3	-32	17	23
O=C(Cn1c(=O)n(Cc2ccc3c(c2)OCO3)c(=O)c2ccccc21)N1CCCc2ccccc21	2	.	.	.	-2	.
CN=C1S/C(=C\c2cc(C)n(-c3ccccc3F)c2C)C(=O)N1C	5.9*	0.9	1.7	-68	.	7
Cc1cc(F)ccc1NCc1ccncc1	1	0.2	0.4	62*	12	82*
COc1cc2cc(CN(Cc3nnnn3Cc3ccco3)C3CCCCC3)c(=O)[nH]c2cc1OC	-2	0.8	0.9	12	-17	18
COc1ccc(C/C(=N\O)c2ccc(OC)cc2)cc1	-3	0.4	0.4	58*	-9	57*
COc1cc(-c2nnc(SCC3(c4ccccc4)OCCO3)o2)cc(OC)c1OC	-2	0.2	1.6	-65	.	76*
CCc1cc2cccc(C)c2nc1SCC(=O)NNC(=O)c1ccco1	-1	1.2	1.5	-48	.	-17
Cc1cc(C(=O)N2CCN(c3ncccn3)CC2)c2cc(F)ccc2n1	-1	0.7	0.7	31	-22	32
O=C(COc1ccc(Cl)cc1)Nc1ccc2oc(-c3ccncc3)nc2c1	2	0.5	0.4	62*	-1	52*
Cc1cc2c(c(=O)n1Cc1cccnc1)C(c1ccc(F)cc1)C(C#N)=C(N)O2 (stereo unspecified)	-2	0.7	0.8	23	-22	29
CC(=O)NC(Cc1c[nH]c2ccccc12)C(=O)OCC(=O)Nc1ccc2c(c1)OCO2 (stereo unspecified)	-3	0.6	0.3	74*	-12	39
C=CCOC(=O)C1=C(C)OC(N)=C(C#N)C1c1c(C)nn(-c2ccccc2)c1Cl (stereo unspecified)	-2	0.1	0.2	82*	-43	89*
O=C(CSCc1cccc(Br)c1)N1CCOCC1	2	0.3	1.1	-8	-8	71*
O=C(COc1ccc2ccccc2c1)NCCc1ccc2c(c1)OCCO2	-2	.	.	.	.	.
COC(=O)C1=C(C(C)=O)C(c2ccc(C)cc2)n2nnnc2N1 (stereo unspecified)	-1	0.9	0.9	15	0	12
CCOC(=O)c1ccc(NC(=O)Cn2nnc3ccccc32)cc1	-1	1	0.9	11	-6	-3
CCSCc1nnc(SCC(=O)c2ccc(OC)cc2)n1C	-2	0.1	0.9	14	-7	90*
CCn1c(C(=O)NCc2ccccn2)cc2sccc21	-1	0.3	0.7	27	0	66*
Cc1cccc(-n2nnnc2SCc2csc(-c3ccccc3)n2)c1	2	.	.	.	-4	.
COc1ccc(N2CCN(C(c3ccccc3OC)c3nnnn3C3CCCC3)CC2)cc1 (stereo unspecified)	0	0.2	0.2	77*	14	76*
CC(C)NCCOCCOc1ccccc1F	-1	1.1	0.8	18	9	-7
